SMILES strings stand for the structures. Results filed as inconclusive are left out. A call without a number means that no potency is given here. Active and inactive are the calls of the source. The call rests on the fitted dose curve; in most records, active means well fitted inhibition curve with a large enough effect; inconclusive means small, poorly fitted or top-dose-only effect, or effect the other way; inactive means flat fitted curve, though single readings scatter.

The assay can be described thus: qHTS Assay Multiplex Screening to Identify Dual Action Probes in a Cell Model of Huntington: Cytoprotection (Protease relase). As to conditions: PC12 HttQ103 cells, Cytotox-Glo protease release, 40 h; series mostly up to 46.1 µM. In short, it runs like this:
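Inducible PC12 line expressing HTT exon 1 (Q103)-GFP, induced with 100 nM tebufenozide (final) and treated with compounds. Cytoprotection read as released protease activity by Cytotox-Glo luminescence.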
In general terms: Quantitative high-throughput screening tests each substance at several concentrations.
`Cn1nnnc1Sc1ncnc2scc(-c3ccc(Br)cc3)c12`: the Potency is 7.08 µM (active).
Consider `O=C(NCN1C(=O)C2C3C=CC(C3)C2C1=O)Nc1ccccn1` (configuration not stated), for which the Potency result is “inactive”.
For `Cc1ccc(-c2csc3ncnc(Sc4nnnn4C)c23)cc1`, the Potency was 14.1 µM (active).
`Cn1nnnc1Sc1ncnc2scc(-c3cccc(C#N)c3)c12`: the Potency is 10 µM (active).
In the case of `COc1c(F)c(F)c(C(=O)Nc2ccc3oc(-c4ccncc4)nc3c2)c(F)c1F` it was “inactive”; in that of `Cn1nnnc1Sc1ncnc2scc(-c3ccccc3Cl)c12`, 15.8 µM (active).
With `C[C@@H]1CNCCN1S(=O)(=O)c1cccc2cnccc12`, the Potency result is “inactive”.
As to `COc1cccc(C(=O)Nc2ccc(F)c(F)c2F)c1`, the Potency is 7.08 µM (active).
Turning to `CC(=O)OCC1=C(C(=O)O)N2C(=O)[C@@H](NC(=O)Cc3cccs3)[C@H]2SC1`, the Potency result was “inactive”.
Take `Cc1nnc(C)n1/N=C/c1cc(Br)cc(Br)c1O`: the Potency result was “inactive”.
On to `O=C(CN1CCN(c2ccccn2)CC1)NC1CCCC1`, for which the Potency entry is “inactive”.
As for `C=C1CCC2[C@](C)(CO)[C@H](O)CC[C@@]2(C)[C@@H]1C/C=C1/C(=O)OC[C@H]1O` (some centres not stated), the Potency entry was “inactive”.
Next, `O=C(NCc1ccco1)c1cc2ccc(O)cc2oc1=O`: 2.82 µM (active); `Cn1nnnc1Sc1ncnc2scc(-c3ccc(C(F)(F)F)cc3)c12`: 12.6 µM (active).
Take `Cn1nnnc1Sc1ncnc2scc(-c3ccc4ccccc4c3)c12`: the Potency was 10 µM (active).
For the compound `CCc1nc(SCC(=O)Nc2nc3c(s2)CCCC3)c2ccccc2n1`, the Potency entry is “inactive”.
In the case of `O=C(O)c1cc(=O)c2ccc(Cl)cc2[nH]1`, the Potency result is “inactive”.
In the case of `Cn1nnnc1Sc1ncnc2scc(-c3cccc(S(C)(=O)=O)c3)c12` it was 7.08 µM (active).
In the case of `COc1ccc(C2=Nc3cc(C)ccc3OC2)cc1` it was 11.2 µM (active); in that of `CN1C(=O)CC(Sc2ncccc2C(=O)O)C1=O` (configuration not stated), “inactive”.
Next, `O=c1c2ccccc2nnn1CSc1ncnc2ccccc12`: “inactive”.
`O=C(c1ccccc1)c1ccc2n1CCC2C(=O)O` (configuration not stated): the Potency was 3.98 µM (active).

Values taken from PubChem BioAssay AID2669 (National Center for Advancing Translational Sciences (NCATS), 2010).
